Source: PubChem (several laboratories)
Compounds with a hit are over-represented: about 3.9% of the library has one in this group of screens.
SKKanGAS inh – blocks kanamycin growth of S. pyogenes SKKanGAS strain; BacTiter-Glo, 6 h; inhibition, % at 7.5 µM; 300,000 tested, 1.3% active;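 active = mean replicate score, as percent of positive control median, at least 50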;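 also: strain carries kanamycin resistance gene driven by streptokinase promoter and grows in 40 µg/ml kanamycin; loss of luminescence reflects streptokinase promoter inhibition or plain growth inhibition; 0% = median of DMSO wells and 100% = positive control at its reference dose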
Rtt109 Vps75 – C. albicans Rtt109 histone acetyltransferase inhibition | purified Rtt109/Vps75, ThioGlo CoA-SH fluorescence, 4 h | 330,000 tested, 0.16% active | Q5AAJ8 | inhibition, % at 34.9 µM;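 active = inhibition of at least 50% in every replicate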
Target sequence (Q5AAJ8 whole entry, looked up): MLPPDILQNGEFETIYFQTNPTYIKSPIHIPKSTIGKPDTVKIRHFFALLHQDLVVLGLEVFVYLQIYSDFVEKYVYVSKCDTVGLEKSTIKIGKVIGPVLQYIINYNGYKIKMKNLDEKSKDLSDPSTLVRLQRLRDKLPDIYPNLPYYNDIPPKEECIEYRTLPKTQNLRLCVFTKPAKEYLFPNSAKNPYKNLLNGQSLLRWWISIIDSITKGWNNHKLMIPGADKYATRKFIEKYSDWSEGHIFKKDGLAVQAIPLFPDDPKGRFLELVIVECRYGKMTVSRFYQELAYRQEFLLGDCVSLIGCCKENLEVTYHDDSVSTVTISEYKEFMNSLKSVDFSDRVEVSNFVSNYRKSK
Platelet DG rel – modulates dense granule release in human platelets; human platelet-rich plasma, SFLLRN dense granule ATP release, luminescence; inhibition, %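 (compounds screened at 7.5 µM in platelet-rich plasma)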; 300,000 tested, 0.22% active; AID 1663;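 active = mean replicate score, as percent of positive control, at or above 50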
PHOSPHO1 inh – blocks human PHOSPHO1 phosphatase activity; Q8TCT1; recombinant PHOSPHO1, absorbance phosphatase assay; inhibition, % at 13.3 µM; 290,000 tested, 1.1% active; AID 1565; in the data active = inhibition above about 60%
Target sequence (Q8TCT1 whole entry, looked up): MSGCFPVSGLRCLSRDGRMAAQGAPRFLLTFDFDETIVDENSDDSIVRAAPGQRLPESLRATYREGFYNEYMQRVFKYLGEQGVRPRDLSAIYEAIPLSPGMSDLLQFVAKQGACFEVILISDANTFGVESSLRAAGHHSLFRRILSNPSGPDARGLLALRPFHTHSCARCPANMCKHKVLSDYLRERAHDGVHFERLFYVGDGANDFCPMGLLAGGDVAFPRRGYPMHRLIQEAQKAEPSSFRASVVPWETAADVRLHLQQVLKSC
TPT1 inhibitor – inhibitors of Candida albicans tRNA 2'-phosphotransferase TPT1 | recombinant caTPT1, FP RNA substrate dephosphorylation | inhibition, % at 5 µM | 300,000 tested, 0.81% active | AID 1962;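 active = inhibition above the mean of all tested compounds plus 3 SD, set per screening campaign, cut at about 24% in these data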;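 also: plate controls were DMSO alone for no effect and ferristatin control at 100 nM for full effect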
WT yeast gro inh – growth inhibition of WT yeast, mitochondrial fusion screen. mitochondrial fusion phenotypic screen, WT strain. AID 1362. 190,000 tested, 2.1% active. inhibition, % at 10 µM; in the data active = inhibition above about 58%; tested in S. cerevisiae
Starred values were filed as active, the others as inactive; nt = no result given.

SMILES	SKKanGAS inh	Rtt109 Vps75	Platelet DG rel	PHOSPHO1 inh	TPT1 inhibitor	WT yeast gro inh
CCOc1ccc(-c2[nH]ncc2Oc2ccccc2OCC)c(O)c1	0.2	3.1	26.2	-15.6	-3.7	64.8*
Cc1nc(N)nc(N(C)c2ccccc2)c1Br	nt	-15.4	nt	nt	nt	nt
NC(=O)c1cc(Cc2ccccc2)sc1NC(=O)c1ccco1	-7.2	-23.2	3.2	24.4	-2.6	72.3*
COC(=O)[C@H](Cc1ccccc1)NC(=O)O[C@@H]1C(=O)c2cc(OC)ccc2O[C@H]1c1ccc(OC)c(Br)c1	28.3	nt	8.9	-8.6	-2.8	2.0
CC(=O)/C(C#N)=C1\NC(=O)C(Cc2ccccc2Cl)S1 (centres undefined)	12.6	-4.6	8.5	20.6	-1.8	76.3*
Cc1cccc(C)c1OCc1cn(CC(=O)c2ccc(O)cc2)nn1	nt	14.1	nt	nt	nt	nt
Cn1c(SCC(=O)NCC2CCCO2)nc2c(c1=O)SCC2 (centres undefined)	6.4	-3.0	-11.8	38.1	2.4	nt
Cc1ccc(-c2nnc(SCC(=O)N3CCCC3)o2)cc1C	-19.1	4.1	-13.3	92.4*	-1.7	-6.1
O=c1[nH]c(=O)n(C2CC(O)C(CO)O2)cc1I (centres undefined)	nt	2.0	nt	nt	nt	nt
COc1ccc(CCN2C(=O)NC(NS(=O)(=O)c3ccc(N)cc3)(C(F)(F)F)C2=O)cc1OC (centres undefined)	-1.7	0.7	-0.5	4.9	-1.1	4.8
Cc1cc(C(=O)Nc2cc(S(C)(=O)=O)ccc2Cl)c(C)o1	nt	-1.9	nt	nt	nt	nt
CCCCCCN1N=C(C)C(C(=O)c2ccc(Cl)cc2)C1=O (centres undefined)	49.8*	26.9	-3.4	18.3	-3.0	12.4
COc1ccc(CCN2C(=O)NC(NS(=O)(=O)c3ccc(NC(C)=O)cc3)(C(F)(F)F)C2=O)cc1OC (centres undefined)	3.9	0.5	7.3	64.3*	-6.3	2.9
CC(OC(=O)CCOc1ccccc1)C(=O)Nc1ccc(Cl)cn1 (centres undefined)	0.1	nt	1.7	22.6	3.1	nt
CC(C)N(C(=O)[C@H]1CC(CC(=O)NC(C)(C)C)C(=O)N2CCc3c([nH]c4ccccc34)[C@]12C)C(C)C (some centres undefined)	nt	11.0	nt	nt	nt	nt
COc1ccc(C(=O)NC2CCN(S(=O)(=O)c3ccccc3)CC2)cc1	3.8	-0.9	3.7	nt	-1.6	nt
CC12CC3CC(C)(C1)CC(C(=O)NC1=NCCS1)(C3)C2	39.4	-1.6	1.5	6.8	-3.0	62.8
CN(C)S(=O)(=O)N1CCN(CC(O)COc2ccc3cc(Br)ccc3c2)CC1 (centres undefined)	8.2	6.5	7.0	-69.5	-1.1	98.3*
COCCN(C)Cc1nc(C(c2ccccc2)c2ccccc2)no1	2.9	-1.2	-6.0	nt	-4.3	nt
O=C(N/N=C/c1c[nH]c2ccccc12)C1CC(=O)N(c2ccccc2)C1 (centres undefined)	-9.7	0.8	-3.7	72.9*	3.0	0.5
Cc1cccc2[nH]c3c(N4CC=C(c5ccc(F)cc5)CC4)ncnc3c12	82.1*	nt	-4.8	23.1	0.9	nt
O=C(CSc1cc(Cl)ccc1Cl)Nc1ccc(N2CCOCC2)cc1	nt	1.0	nt	nt	nt	nt
CCOc1ccc(CC(=O)Nc2sc(Cc3ccccc3)cc2C(N)=O)cc1OCC	1.5	-23.0	2.1	97.4*	2.4	53.8
Cc1ccc(Nc2c(O)nc[nH]c2=O)cc1	nt	-3.8	nt	nt	nt	nt
Cc1cc(Cl)ccc1OC(C)C(=O)N1CCCN(C(=O)C(C)Oc2ccc(Cl)cc2C)CC1 (centres undefined)	5.7	1.0	-6.5	-12.2	-2.6	59.6*
SMILES	SKKanGAS inh	Rtt109 Vps75	Platelet DG rel	PHOSPHO1 inh	TPT1 inhibitor	WT yeast gro inh
Cc1ccc(S(=O)(=O)NCC(=O)OCC(=O)Nc2cccc(S(=O)(=O)N3CCOCC3)c2)cc1	nt	-10.3	nt	nt	nt	nt
CSc1cccc(CNC(=O)C2CCC(=O)N(CC3CCCCC3)C2)c1 (centres undefined)	3.7	5.9	9.9	9.0	2.1	nt
O=C(Cn1nc(C(F)F)cc1C(F)F)NNC(=S)Nc1ccc([N+](=O)[O-])cc1	-0.4	-2.1	1.3	36.3	-3.0	-4.8
Oc1c(C=Nc2cccnc2)sc2ccccc12	4.4	11.9	12.2	-17.5	15.5	-9.4
CN(C)c1cccc(C(=O)NNC(=S)NC2CC3CCC2C3)c1 (centres undefined)	0.7	1.4	-3.0	-7.3	3.6	-12.3
C[C@@H]1CN([C@@H](C)CO)C(=O)c2cc(NC(=O)CCN3CCOCC3)ccc2O[C@@H]1CN(C)C(=O)Nc1ccccc1	nt	1.9	nt	nt	nt	nt
COc1ccc(-c2cc3nc(-c4ccccc4)cc(N4CCCC(O)C4)n3n2)cc1 (centres undefined)	53.6*	-17.6	-1.5	39.5	-2.2	68.2*
COc1ccc(-c2nnc(Nc3nc4c(OC)cccc4s3)o2)cc1	73.2*	11.7	2.6	14.8	-8.7	26.1
Clc1ccc(C2=NNC(=NCc3ccc4c(c3)OCO4)SC2)cc1	nt	9.1	nt	0.8	2.7	61.1*
Cc1ccc(NC(=S)N/N=C2\CC3CC=CC23)c(C)c1 (centres undefined)	2.8	5.6	0.4	65.3*	4.1	5.0
CC(C)c1ccc(O)c(NC(=S)NC(=O)c2cccnc2)c1	-9.9	-2.9	-1.7	36.8	0.4	-0.7
CN1C(=O)c2ccccc2NC(=O)[C@]12O[C@@H]2c1cccc(O)c1	5.4	1.3	-0.8	22.1	24.1*	nt
O=C(/C=C/c1cccs1)NC(=S)NNC(=O)Cc1cccs1	67.9*	0.4	-7.9	-7.3	-3.4	-10.3
O=[N+]([O-])c1cc(Cl)cc(/C=N\Nc2ccccn2)c1O	102.4*	3.0	-45.1	22.9	0.2	-13.9
COc1ccc(/C=N/N=C(\N)c2nonc2N)cc1	-18.2	5.6	67.5*	24.3	nt	-24.9
O=C(O)c1ccc(N/N=C/c2ccc(OC(=O)c3cccc(Cl)c3)cc2)cc1	56.8*	-1.8	18.4	14.9	-3.6	nt
COc1ccc(/C=C/C(=O)NC(=S)N2CCN(c3ccccc3OC)CC2)cc1	59.4*	-10.1	-3.4	-34.9	-0.5	nt
CCCC(=O)N1CCN(c2ccc(NC(=O)c3ccc([N+](=O)[O-])o3)cc2Cl)CC1	3.2	7.6	-1.1	24.5	nt	85.6*
CC(C)[C@H](NC(=O)c1ccccc1F)C(=O)NC1CCCCCCC1	nt	-5.0	nt	nt	nt	nt
CN1CCN(C(=O)/C(=C/c2ccc(F)cc2)NC(=O)c2ccccc2)CC1	-6.9	4.3	2.9	27.5	-0.2	nt
C/C(=N\Nc1nc2c(s1)CCCC2)c1ccc(Cl)cc1	11.8	-9.1	0.7	-82.9	-0.8	71.6*
CC(C)c1ccc(N2C(=O)CC(Sc3ncn[nH]3)C2=O)cc1 (centres undefined)	-2.6	9.7	-0.4	93.1*	-0.8	14.7
NC1(C(=O)O)CCCCC1c1ccccc1 (centres undefined)	nt	1.1	nt	nt	nt	nt
Cc1ccc(C2CC2c2n[nH]c(=S)n2-c2ccc(Cl)cc2)cc1 (centres undefined)	3.5	-18.7	3.8	73.8*	-5.2	39.6
COc1ccc(CN(C)S(=O)(=O)c2nnc(NC(=O)c3ccccc3Br)s2)cc1	59.0*	2.9	-7.5	22.2	-1.9	nt
CC1(C2CC2)NC(=O)N(CC(=O)Nc2ccccc2C#N)C1=O (centres undefined)	nt	-2.9	nt	nt	nt	nt
Cc1nn2c(COc3ccc(NC(=O)c4ccccc4Cl)cc3)nnc2c2ccccc12	87.1*	3.3	0.7	-32.3	0.0	8.6
COc1cc(F)ccc1CN1CCC(n2nccc2NC(=O)C2CCOC2)CC1 (centres undefined)	52.0*	-2.7	-4.0	36.4	0.5	nt
CCOC(=O)C1(C)/C(=N/Nc2ccc(Cl)cc2)C(=O)C(=O)N1c1ccccc1 (centres undefined)	6.7	3.0	-3.5	102.7*	1.6	25.0
